Data on 38 compounds can be found in PubChem BioAssay (NCATS).

Assay [1] deals with Aldehyde dehydrogenase, mitochondrial (Homo sapiens) (UniProt P05091). In words: qHTS for Inhibitors of the Aldehyde Dehydrogenase Family (ALDH2) Primary screen (AID 2061308). Further: nearly all actives have a fitted effect of over 55% in size.
Assay [2] has as its target Retinaldehyde dehydrogenase 3 (Homo sapiens) (UniProt P47895). In words: qHTS for Inhibitors of the Aldehyde Dehydrogenase Family (ALDH1A3) Primary screen (AID 2061315). A general note: In qHTS, concentration-response curves come from the screen itself.

Results filed as inconclusive are left out. Where a call stands in place of a potency, no number is given. Active and inactive are the calls of the source. The call rests on the fitted dose curve; in most records, active means well fitted curve in the direction sought with a large enough effect; inconclusive means small, poorly fitted or top-dose-only effect, or another doubt; inactive means no such curve, though single readings can be large; an effect the other way counts as inactive or inconclusive.

Take `CC(C)(C)n1nc(Cc2cccc3ccccc23)c2c(N)ncnc21`: the Potency entry in assay [1] and in assay [2] was “inactive” each time.

Regarding `CCOc1ccc(CCNC(=O)C2COc3ccccc3O2)cc1OCC` (stereo unspecified), the Potency result in assay [1] and in assay [2] was “inactive” throughout.

For `COc1ccc(NC(=O)C(OC(=O)CNC(=O)c2ccccc2)c2ccccc2)cc1Cl` (stereo unspecified), the Potency result in assay [1] and in assay [2] was “inactive” in each case.

With `CC1CC1C(=O)Nc1ccc([S+](=O)([O-])Nc2nccs2)cc1` (stereo unspecified), the Potency entry in assay [1] and in assay [2] was “inactive” each time.

As for `O=C(CCCCSc1nnc(-c2cccc3ccccc23)o1)Oc1ccc(F)cc1`, the Potency result in assay [1] and in assay [2] was “inactive” each time.

With `COc1cc(F)c(S(=O)(=O)N2CCN(S(=O)(=O)c3ccc4c(c3)OCCO4)CC2)c(F)c1`, the Potency entry in assay [1] and in assay [2] was “inactive” in each case.

As to `O=C1c2ccccc2C(=O)N1c1ccncc1`, the Potency entry in assay [1] and in assay [2] was “inactive” throughout.

Regarding `COc1ccc(N2C(=O)c3ccccc3S2(=O)=O)cc1`, the Potency result in assay [1] and in assay [2] was “inactive” throughout.

With `COc1ccc2c(c1)C=C1Cn3c-2c(C2CCCCC2)c2ccc(cc23)C(=O)NS(=O)(=O)N(C)CCOCCN(C)C1=O`, the Potency result in assay [1] and in assay [2] was “inactive” in each case.

As for `COc1cccc(Cn2ncc3c4sc(Br)cc4n(C)c3c2=O)c1`, the Potency result in assay [1] and in assay [2] was “inactive” in each case.

In the case of `Cc1ccccc1-c1ccc(NC(=O)c2cccs2)cn1`, the Potency entry in assay [1] and in assay [2] was “inactive” in each case.

Consider `C[C@@H]1C[C@@H](O)[C@@]23CO[C@@H](O)[C@@H]2CCC[C@@H]3[C@@]12C[C@@H](c1ccoc1)OC2=O`, for which the Potency result in assay [1] and in assay [2] was “inactive” throughout.

For the compound `Cc1ccc(NS(=O)(=O)c2ccc(C(=O)Nc3nc(-c4ccccc4)cs3)cc2)cc1`, the Potency result in assay [1] and in assay [2] was “inactive” throughout.

`O=C(O)c1ccc(-c2noc(-c3cccc(C(F)(F)F)c3)n2)cc1`: the Potency result in assay [1] and in assay [2] was “inactive” in each case.

In the case of `COc1cc(F)c(S(=O)(=O)N2CCCN(S(=O)(=O)c3ccc4c(c3)OCCO4)CC2)c(F)c1`, the Potency entry in assay [1] and in assay [2] was “inactive” throughout.

As for `CCOc1ccc(CCNC(=O)c2cccc(C(=O)c3ccccc3)c2)cc1OCC`, the Potency result in assay [1] and in assay [2] was “inactive” in each case.

For the compound `CCOC(=O)C1CCN(C(=O)C2(NC(=O)Nc3ccccc3Cl)CCCCC2)CC1`, the Potency entry in assay [1] and in assay [2] was “inactive” each time.

As for `O=C(Cn1cc(CNC(=O)c2ccccc2)nn1)Nc1cc(C(F)(F)F)ccc1Cl`, the Potency entry in assay [1] and in assay [2] was “inactive” throughout.

Take `Cc1ccc(S(=O)(=O)Nc2ccc(F)cc2C(=O)Nc2nc(-c3ccccc3)cs2)cc1`: the Potency result in assay [1] and in assay [2] was “inactive” throughout.

For the compound `OC[C@H]1O[C@@H](Oc2cccc3ccccc23)[C@H](O)[C@@H](O)[C@H]1O`, the Potency result in assay [1] and in assay [2] was “inactive” in each case.

For the compound `CC1=C(C(=O)NC2CCCCC2)C(c2ccccc2Br)N=C(Nc2nc3ccccc3o2)N1` (stereo unspecified), the Potency entry in assay [1] and in assay [2] was “inactive” each time.

For the compound `COc1ccc(NC(=O)CN2C(=O)N/C(=C\c3cccn3-c3ccc(C(=O)NC#N)cc3)C2=O)cc1`, the Potency entry in assay [1] and in assay [2] was “inactive” each time.

As for `COc1ccc(C2=Nn3c(nnc3-c3ccc(OC)c(OC)c3)SC2)cc1OC`, the Potency result in assay [1] and in assay [2] was “inactive” throughout.

Regarding `COc1cc(O)c(C(CC(=O)N2CCCCC2)c2ccc3c(c2)OCO3)c(OC)c1` (stereo unspecified), the Potency entry in assay [1] and in assay [2] was “inactive” in each case.

Consider `O=C(Nc1ccccc1)Nc1nc(Nc2cc(F)cc(F)c2)nc(NC2CCCC2)n1`, for which the Potency result in assay [1] and in assay [2] was “inactive” throughout.

With `Cc1ccc(-c2ccc(=O)n(CC(=O)N(C)CCc3ccco3)n2)cc1`, the Potency entry in assay [1] and in assay [2] was “inactive” in each case.

Consider `CC(C)(C)OC(=O)N[C@@H](Cc1ccc(OS(=O)(=O)c2cccc3cnccc23)cc1)C(=O)N1CCCN(C(=O)OC(C)(C)C)CC1`, for which the Potency result in assay [1] and in assay [2] was “inactive” in each case.

Regarding `Cc1ccc(S(=O)(=O)n2cc(C(=O)Nc3nc(-c4ccccc4)cs3)c3ccccc32)cc1`, the Potency result in assay [1] and in assay [2] was “inactive” throughout.

For `FC(F)(F)c1ccccc1-c1nc(NCc2ccc(C3CCCCC3)cc2)c2ccccc2n1`, the Potency result in assay [1] and in assay [2] was “inactive” in each case.

With `O=C(O)c1ccc2c(c1)C(=O)N([C@@H](Cc1ccc(O)cc1)C(=O)O)C2=O`, the Potency entry in assay [1] and in assay [2] was “inactive” throughout.

Take `O=C(CCCc1ccccc1)NC(c1ccco1)c1cc(Cl)c2cccnc2c1O` (stereo unspecified): the Potency result in assay [1] and in assay [2] was “inactive” throughout.

Consider `Cc1cc(OCCCSc2nc(-c3ccc(C(C)(C)C)cc3)nc3cc(=O)[nH]n23)ccc1Cl`, for which the Potency result in assay [1] and in assay [2] was “inactive” in each case.

Take `O=C1CCc2cc(S(=O)(=O)Nc3ccc4c(c3)CCC4)ccc2N1`: the Potency entry in assay [1] and in assay [2] was “inactive” throughout.

With `O=S(=O)(Nc1nc(CN2CCOCC2)nc2sc3c(c12)CCC3)c1ccc2c(c1)OCCO2`, the Potency entry in assay [1] and in assay [2] was “inactive” throughout.

As for `Cc1cccc(C)c1SC1=NS(=O)(=O)c2ccccc21`, the Potency entry in assay [1] and in assay [2] was “inactive” throughout.

As for `Cc1cc2c(s1)c1cnn(Cc3cccc(F)c3F)c(=O)c1n2C`, the Potency result in assay [1] and in assay [2] was “inactive” in each case.

As for `CC(Nc1nc(-c2ccccc2C(F)(F)F)nc2ccccc12)c1ccc(-c2ccccc2)cc1` (stereo unspecified), the Potency result in assay [1] and in assay [2] was “inactive” in each case.

Regarding `O=C1CCCC2=C1C(c1ccccc1Br)N=C(Nc1nc3ccccc3o1)N2` (stereo unspecified), the Potency entry in assay [1] and in assay [2] was “inactive” in each case.
